# Tests used:
# [1] = target: T1, Mitogen-activated protein kinase 12 (Homo sapiens) (UniProt P53778); conditions: at 1 µM;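 further: values are averaged p38gamma kinase inhibition readings, compounds tested at 1 µM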
# T1 sequence (whole entry): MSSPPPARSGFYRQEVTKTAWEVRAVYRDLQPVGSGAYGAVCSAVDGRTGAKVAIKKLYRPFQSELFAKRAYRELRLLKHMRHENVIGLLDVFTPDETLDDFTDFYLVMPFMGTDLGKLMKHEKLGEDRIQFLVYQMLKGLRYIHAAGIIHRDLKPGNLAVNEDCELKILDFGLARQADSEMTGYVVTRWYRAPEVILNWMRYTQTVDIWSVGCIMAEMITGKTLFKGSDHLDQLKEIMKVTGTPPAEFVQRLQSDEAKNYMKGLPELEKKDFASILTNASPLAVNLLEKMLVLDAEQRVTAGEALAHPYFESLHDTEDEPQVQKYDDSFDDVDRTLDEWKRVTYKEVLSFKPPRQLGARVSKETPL
# [2] = target: SRSF protein kinase 1 (Homo sapiens) (UniProt Q96SB4); conditions: at 0.1 µM
# [3] = target: SRSF protein kinase 1 (Homo sapiens) (UniProt Q96SB4); conditions: at 1 µM
# [4] = target: Phosphatidylinositol 4,5-bisphosphate 3-kinase catalytic subunit alpha isoform (Homo sapiens) (UniProt P42336); conditions: at 0.1 µM
# [5] = target: Phosphatidylinositol 4,5-bisphosphate 3-kinase catalytic subunit alpha isoform (Homo sapiens) (UniProt P42336); conditions: at 1 µM
# [6] = target: T2, Phosphatidylinositol 4,5-bisphosphate 3-kinase catalytic subunit delta isoform (Homo sapiens) (UniProt O00329); conditions: at 0.1 µM
# T2 sequence (whole entry): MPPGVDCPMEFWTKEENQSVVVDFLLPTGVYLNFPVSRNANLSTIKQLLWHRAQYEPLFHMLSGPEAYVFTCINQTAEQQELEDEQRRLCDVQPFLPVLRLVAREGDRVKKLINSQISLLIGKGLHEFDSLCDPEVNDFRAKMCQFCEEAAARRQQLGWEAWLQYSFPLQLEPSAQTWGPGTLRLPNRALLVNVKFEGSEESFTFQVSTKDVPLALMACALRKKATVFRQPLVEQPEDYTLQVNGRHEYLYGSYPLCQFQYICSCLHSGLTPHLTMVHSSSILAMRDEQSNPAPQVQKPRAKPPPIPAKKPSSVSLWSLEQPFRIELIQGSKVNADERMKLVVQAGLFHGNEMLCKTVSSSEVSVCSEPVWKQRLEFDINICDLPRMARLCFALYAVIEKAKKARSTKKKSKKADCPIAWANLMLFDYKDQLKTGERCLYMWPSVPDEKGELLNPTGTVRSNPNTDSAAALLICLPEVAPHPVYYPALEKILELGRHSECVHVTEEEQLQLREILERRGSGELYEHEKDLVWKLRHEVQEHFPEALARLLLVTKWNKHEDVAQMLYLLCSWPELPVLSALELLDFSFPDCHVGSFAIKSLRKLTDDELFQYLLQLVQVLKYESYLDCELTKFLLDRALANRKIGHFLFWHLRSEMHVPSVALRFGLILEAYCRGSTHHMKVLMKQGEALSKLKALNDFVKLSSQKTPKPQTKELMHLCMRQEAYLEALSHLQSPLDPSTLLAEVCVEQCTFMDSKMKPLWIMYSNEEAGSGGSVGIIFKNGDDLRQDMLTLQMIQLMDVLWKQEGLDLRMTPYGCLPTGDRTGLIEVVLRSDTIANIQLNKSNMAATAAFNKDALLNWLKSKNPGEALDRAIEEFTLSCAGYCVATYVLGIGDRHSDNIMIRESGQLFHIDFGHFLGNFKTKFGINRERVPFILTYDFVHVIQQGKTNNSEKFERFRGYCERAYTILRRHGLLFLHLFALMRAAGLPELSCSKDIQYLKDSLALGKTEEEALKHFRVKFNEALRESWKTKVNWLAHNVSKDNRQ
# [7] = target: T2, Phosphatidylinositol 4,5-bisphosphate 3-kinase catalytic subunit delta isoform (Homo sapiens); conditions: at 1 µM
# [8] = target: Phosphatidylinositol 4-kinase beta (Homo sapiens) (UniProt Q9UBF8); conditions: at 0.1 µM
# [9] = target: Phosphatidylinositol 4-kinase beta (Homo sapiens) (UniProt Q9UBF8); conditions: at 1 µM
# [10] = target: Sphingosine kinase 1 (Homo sapiens) (UniProt Q9NYA1); conditions: at 0.1 µM
# [11] = target: Sphingosine kinase 1 (Homo sapiens) (UniProt Q9NYA1); conditions: at 1 µM
# [12] = target: T3, Sphingosine kinase 2 (Homo sapiens) (UniProt Q9NRA0); conditions: at 0.1 µM
# T3 sequence (whole entry): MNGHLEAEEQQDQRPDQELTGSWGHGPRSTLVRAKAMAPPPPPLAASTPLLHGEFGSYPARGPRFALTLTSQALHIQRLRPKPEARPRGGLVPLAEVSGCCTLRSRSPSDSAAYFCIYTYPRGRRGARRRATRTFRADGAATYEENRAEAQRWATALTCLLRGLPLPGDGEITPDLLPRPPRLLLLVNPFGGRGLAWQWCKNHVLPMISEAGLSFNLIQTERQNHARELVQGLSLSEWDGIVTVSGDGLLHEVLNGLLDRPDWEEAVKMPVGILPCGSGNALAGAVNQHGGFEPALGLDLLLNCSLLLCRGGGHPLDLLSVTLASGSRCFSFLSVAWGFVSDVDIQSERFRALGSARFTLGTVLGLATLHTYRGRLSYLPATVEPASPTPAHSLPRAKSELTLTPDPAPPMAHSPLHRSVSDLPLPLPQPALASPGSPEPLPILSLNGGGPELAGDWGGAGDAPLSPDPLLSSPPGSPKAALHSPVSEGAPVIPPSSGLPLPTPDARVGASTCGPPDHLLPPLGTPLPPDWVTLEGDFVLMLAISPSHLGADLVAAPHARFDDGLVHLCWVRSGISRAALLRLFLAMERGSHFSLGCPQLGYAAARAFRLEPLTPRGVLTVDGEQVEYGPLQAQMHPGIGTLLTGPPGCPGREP
# [13] = target: T3, Sphingosine kinase 2 (Homo sapiens); conditions: at 1 µM
# [14] = target: Casein kinase II subunit alpha (Homo sapiens) (UniProt P68400); conditions: at 0.1 µM
# [15] = target: Casein kinase II subunit alpha (Homo sapiens) (UniProt P68400); conditions: at 1 µM
# [16] = target: T4, Inhibitor of nuclear factor kappa-B kinase subunit alpha (Homo sapiens) (UniProt O15111); conditions: at 0.1 µM
# T4 sequence (whole entry): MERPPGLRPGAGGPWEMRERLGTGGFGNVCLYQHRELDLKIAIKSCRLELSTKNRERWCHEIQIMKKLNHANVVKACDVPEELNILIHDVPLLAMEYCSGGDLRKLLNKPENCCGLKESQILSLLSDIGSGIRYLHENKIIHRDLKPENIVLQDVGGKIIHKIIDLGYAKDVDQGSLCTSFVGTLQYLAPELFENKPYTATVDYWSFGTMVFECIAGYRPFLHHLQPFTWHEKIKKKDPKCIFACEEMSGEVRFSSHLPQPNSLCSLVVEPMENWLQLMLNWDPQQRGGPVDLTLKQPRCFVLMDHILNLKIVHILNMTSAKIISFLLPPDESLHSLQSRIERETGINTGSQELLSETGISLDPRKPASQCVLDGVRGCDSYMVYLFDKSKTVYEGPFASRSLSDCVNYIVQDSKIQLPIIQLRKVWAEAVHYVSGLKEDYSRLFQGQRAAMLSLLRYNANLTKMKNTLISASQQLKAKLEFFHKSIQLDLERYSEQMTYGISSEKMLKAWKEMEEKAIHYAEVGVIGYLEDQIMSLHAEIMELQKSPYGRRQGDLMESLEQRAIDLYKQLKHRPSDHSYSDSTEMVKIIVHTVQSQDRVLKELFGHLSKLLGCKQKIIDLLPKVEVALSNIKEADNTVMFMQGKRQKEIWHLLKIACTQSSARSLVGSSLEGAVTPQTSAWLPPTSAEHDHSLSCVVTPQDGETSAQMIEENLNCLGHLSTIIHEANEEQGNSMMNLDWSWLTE
# [17] = target: T4, Inhibitor of nuclear factor kappa-B kinase subunit alpha (Homo sapiens); conditions: at 1 µM
# [18] = target: T5, Inhibitor of nuclear factor kappa-B kinase subunit beta (Homo sapiens) (UniProt O14920); conditions: at 0.1 µM
# T5 sequence (whole entry): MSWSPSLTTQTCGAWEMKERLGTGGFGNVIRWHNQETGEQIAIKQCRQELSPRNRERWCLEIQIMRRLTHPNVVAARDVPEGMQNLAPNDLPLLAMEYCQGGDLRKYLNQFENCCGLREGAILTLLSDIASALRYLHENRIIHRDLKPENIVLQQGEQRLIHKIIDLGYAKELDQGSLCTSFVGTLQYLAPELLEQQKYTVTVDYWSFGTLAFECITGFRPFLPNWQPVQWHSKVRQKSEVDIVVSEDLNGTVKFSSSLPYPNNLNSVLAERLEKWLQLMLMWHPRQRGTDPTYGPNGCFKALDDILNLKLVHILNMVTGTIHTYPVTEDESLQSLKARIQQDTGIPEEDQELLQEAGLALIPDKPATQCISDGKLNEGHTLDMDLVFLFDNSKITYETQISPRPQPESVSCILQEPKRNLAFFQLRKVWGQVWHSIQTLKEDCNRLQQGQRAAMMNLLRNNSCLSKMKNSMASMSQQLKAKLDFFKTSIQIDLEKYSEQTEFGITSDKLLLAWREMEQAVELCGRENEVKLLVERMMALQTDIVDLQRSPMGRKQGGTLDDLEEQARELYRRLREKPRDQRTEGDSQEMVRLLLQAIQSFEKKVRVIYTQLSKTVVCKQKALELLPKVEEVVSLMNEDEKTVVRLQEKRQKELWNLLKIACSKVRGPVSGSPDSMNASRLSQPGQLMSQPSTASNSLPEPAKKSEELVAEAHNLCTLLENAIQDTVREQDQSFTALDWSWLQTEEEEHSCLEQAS
# [19] = target: T5, Inhibitor of nuclear factor kappa-B kinase subunit beta (Homo sapiens); conditions: at 1 µM
# [20] = target: T6, Inhibitor of nuclear factor kappa-B kinase subunit epsilon (Homo sapiens) (UniProt Q14164); conditions: at 0.1 µM;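 further: mean inhibition of IKKε reported, from the GSK PKIS dataset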
# T6 sequence (whole entry): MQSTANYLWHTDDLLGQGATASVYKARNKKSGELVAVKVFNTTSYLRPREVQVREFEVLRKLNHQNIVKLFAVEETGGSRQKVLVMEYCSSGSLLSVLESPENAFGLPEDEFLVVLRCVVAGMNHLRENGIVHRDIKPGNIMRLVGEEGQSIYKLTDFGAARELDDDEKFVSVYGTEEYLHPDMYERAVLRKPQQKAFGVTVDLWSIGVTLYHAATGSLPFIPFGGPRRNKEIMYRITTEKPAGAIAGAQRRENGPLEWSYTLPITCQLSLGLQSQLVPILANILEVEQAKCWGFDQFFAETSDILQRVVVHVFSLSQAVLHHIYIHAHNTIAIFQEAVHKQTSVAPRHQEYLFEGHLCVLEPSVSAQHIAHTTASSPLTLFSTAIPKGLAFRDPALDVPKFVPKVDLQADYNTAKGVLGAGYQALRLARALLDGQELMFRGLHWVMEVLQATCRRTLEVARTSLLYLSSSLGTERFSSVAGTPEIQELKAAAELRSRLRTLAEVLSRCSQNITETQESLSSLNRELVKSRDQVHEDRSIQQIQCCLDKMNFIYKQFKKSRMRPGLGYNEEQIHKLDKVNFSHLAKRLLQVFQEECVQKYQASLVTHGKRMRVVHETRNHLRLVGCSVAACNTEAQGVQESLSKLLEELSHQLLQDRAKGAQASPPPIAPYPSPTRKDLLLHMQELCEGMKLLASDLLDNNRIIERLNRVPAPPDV
# Chain of Phosphatidylinositol 4-kinase beta (Homo sapiens) (Q9UBF8 2-816 limits assumed): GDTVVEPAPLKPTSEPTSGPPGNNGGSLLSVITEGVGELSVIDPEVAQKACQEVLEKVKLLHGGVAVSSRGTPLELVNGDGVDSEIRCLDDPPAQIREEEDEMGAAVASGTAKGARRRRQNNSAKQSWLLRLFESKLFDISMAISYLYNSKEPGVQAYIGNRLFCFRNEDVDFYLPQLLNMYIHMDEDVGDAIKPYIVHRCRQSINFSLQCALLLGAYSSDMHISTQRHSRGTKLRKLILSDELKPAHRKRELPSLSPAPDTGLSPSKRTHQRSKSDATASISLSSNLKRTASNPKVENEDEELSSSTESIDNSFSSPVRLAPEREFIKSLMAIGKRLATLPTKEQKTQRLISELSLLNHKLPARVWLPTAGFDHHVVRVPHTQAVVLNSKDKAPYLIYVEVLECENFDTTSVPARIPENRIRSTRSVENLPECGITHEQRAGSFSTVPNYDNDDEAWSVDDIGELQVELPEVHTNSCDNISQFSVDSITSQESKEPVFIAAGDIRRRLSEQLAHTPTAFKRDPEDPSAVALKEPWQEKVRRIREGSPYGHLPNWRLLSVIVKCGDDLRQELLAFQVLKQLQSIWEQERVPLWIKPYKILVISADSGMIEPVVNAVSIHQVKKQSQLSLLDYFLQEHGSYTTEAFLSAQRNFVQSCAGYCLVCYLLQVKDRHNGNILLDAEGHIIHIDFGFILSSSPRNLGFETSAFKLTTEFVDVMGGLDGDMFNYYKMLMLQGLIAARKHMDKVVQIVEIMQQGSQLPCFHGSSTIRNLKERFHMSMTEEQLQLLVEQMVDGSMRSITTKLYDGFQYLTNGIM
# Chain of Sphingosine kinase 1 (Homo sapiens) (Q9NYA1 whole entry): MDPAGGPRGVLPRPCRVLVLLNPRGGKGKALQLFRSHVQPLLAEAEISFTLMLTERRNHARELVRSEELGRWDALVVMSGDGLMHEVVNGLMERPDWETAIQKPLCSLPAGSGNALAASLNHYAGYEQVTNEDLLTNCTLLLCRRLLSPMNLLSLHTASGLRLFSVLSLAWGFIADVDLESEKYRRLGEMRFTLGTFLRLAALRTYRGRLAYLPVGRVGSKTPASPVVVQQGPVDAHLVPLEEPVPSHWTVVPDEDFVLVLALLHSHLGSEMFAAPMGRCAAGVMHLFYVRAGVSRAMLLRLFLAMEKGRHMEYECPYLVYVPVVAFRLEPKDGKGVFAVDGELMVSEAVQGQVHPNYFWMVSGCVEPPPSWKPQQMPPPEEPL
# Chain of Phosphatidylinositol 4,5-bisphosphate 3-kinase catalytic subunit alpha isoform (Homo sapiens) (P42336 whole entry, canonical isoform): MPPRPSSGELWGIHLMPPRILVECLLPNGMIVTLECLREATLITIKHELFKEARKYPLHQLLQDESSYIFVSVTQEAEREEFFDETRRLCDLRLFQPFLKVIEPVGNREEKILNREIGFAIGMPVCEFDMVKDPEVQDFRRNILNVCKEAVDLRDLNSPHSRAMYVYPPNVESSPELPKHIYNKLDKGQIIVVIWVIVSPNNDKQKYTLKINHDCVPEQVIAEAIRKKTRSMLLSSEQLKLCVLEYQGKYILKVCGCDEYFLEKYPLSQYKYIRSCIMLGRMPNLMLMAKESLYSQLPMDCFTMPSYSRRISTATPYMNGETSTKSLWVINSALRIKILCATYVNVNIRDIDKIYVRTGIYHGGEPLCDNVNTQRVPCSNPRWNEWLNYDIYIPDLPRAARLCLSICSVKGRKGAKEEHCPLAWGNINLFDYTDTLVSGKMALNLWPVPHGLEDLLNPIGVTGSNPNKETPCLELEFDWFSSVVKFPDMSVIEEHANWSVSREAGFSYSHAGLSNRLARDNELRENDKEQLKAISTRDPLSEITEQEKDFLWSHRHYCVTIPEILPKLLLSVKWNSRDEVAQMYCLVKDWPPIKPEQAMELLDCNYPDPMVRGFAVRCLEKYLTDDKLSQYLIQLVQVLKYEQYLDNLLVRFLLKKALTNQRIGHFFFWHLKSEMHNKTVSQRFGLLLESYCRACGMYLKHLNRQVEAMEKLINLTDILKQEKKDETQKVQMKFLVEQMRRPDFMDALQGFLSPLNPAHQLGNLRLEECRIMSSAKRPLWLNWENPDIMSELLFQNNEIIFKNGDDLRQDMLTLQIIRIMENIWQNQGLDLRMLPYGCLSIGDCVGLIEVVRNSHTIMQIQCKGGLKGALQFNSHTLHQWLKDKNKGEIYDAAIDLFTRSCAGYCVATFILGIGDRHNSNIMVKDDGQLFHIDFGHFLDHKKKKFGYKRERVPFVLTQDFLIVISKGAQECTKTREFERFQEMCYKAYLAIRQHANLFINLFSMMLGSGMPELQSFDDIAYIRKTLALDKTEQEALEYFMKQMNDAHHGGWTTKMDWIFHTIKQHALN
# Chain of SRSF protein kinase 1 (Homo sapiens) (Q96SB4 whole entry, canonical isoform): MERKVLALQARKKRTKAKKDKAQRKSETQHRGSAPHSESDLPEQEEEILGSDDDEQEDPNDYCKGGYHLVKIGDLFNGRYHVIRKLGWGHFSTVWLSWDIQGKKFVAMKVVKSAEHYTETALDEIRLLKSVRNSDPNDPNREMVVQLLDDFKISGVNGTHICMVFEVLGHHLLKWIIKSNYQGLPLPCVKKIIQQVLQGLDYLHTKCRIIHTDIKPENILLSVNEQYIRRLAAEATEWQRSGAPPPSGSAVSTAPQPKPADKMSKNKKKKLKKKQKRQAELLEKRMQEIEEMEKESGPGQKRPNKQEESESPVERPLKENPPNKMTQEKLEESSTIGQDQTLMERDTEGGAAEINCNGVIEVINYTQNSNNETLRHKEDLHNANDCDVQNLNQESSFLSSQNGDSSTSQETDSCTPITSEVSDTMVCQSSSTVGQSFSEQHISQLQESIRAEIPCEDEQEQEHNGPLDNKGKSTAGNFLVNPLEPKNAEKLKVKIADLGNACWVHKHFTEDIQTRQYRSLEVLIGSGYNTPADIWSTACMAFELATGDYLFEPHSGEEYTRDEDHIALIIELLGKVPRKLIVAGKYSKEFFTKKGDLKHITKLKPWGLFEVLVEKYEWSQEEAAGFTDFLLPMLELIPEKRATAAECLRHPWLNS
# Chain of Casein kinase II subunit alpha (Homo sapiens) (P68400 whole entry, looked up): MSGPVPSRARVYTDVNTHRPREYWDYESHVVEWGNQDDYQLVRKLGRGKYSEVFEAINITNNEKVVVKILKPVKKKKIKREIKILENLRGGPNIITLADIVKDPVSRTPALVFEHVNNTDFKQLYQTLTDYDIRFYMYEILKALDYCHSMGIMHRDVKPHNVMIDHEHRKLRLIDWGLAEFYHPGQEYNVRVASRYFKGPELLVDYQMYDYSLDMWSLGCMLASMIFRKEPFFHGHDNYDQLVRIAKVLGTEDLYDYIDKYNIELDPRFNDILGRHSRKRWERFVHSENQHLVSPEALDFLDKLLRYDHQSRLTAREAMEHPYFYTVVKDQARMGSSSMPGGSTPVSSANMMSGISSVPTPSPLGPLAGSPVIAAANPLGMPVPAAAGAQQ
SMILES,inhibition [1] [%],inhibition [2] [%],inhibition [3] [%],inhibition [4] [%],inhibition [5] [%],inhibition [6] [%],inhibition [7] [%],inhibition [8] [%],inhibition [9] [%],inhibition [10] [%],inhibition [11] [%],inhibition [12] [%],inhibition [13] [%],inhibition [14] [%],inhibition [15] [%],inhibition [16] [%],inhibition [17] [%],inhibition [18] [%],inhibition [19] [%],inhibition [20] [%]
c1cc(-c2cnn3nc(N4CCOCC4)ccc23)nc(NC2CC2)n1,13.6,-1.17,1.29,2.09,6.22,1.85,4.21,0.77,21,-1.93,0.41,0,1.66,1.46,7.14,6.71,15.7,3.81,5.82,2.67
COc1ccc(-c2cc(-c3c[nH]nc3-c3ccccn3)ccn2)cc1,2.33,-1.02,2.7,3.47,1.91,-0.37,0.72,2.38,2.14,1.57,0.76,-1.45,-1.01,5.84,8.65,-3.06,10.5,7.11,8.08,7.81
COC(=O)c1sc(-n2cnc3cc(OC)c(OC)cc32)cc1OCc1ccccc1C(F)(F)F,2.9,-3.05,-6.39,4.25,4.16,2.55,4.61,-0.98,-2.56,-3.91,1.91,0.14,-2.19,0.66,-0.18,3.9,5.32,5.59,4.11,3.88
CCN1CCC(CC(=O)Nc2n[nH]c3nnc(-c4cccc(F)c4F)cc23)CC1,1.97,-2.57,-3.98,3.38,2.58,2.16,1.94,2.58,-1.91,0.09,1.84,-1.05,0,5.23,2.82,4.71,0.12,5.28,3.6,4.71
CCNC(=O)O[C@H]1CN[C@H](C#Cc2cc3ncnc(Nc4ccc(OCc5cccc(F)c5)c(Cl)c4)c3s2)C1,0.98,-1.03,-0.8,3.18,29,2.96,17.2,-1.09,0.43,0.82,-0.72,0.52,-3.06,0.94,-1.06,2.78,-6.68,3.34,1.97,2.87
